Data on five compounds can be found in the supplement of paper PMC11624193, “Coupling cellular drug-target engagement to downstream pharmacology with CeTEAM” (Nature Communications, 2024).

Each structure is given as a SMILES string.

For this experiment, the target named is PARP1 L713F-nLuc biosensor (HCT116) (UniProt P09874). Description: PARP1 L713F-nLuc/akaLuc ratio relative to DMSO control (biosensor stabilization) (fold change); higher = more PARP1 biosensor stabilization (target engagement / stabilizer), active = hit call of the paper. Particulars: stock concentration (mM; final µM = stock mM x 1): 10; 24 h;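 active = log2 fold change beyond 2 SD from the library mean after excluding viability outliers; inactive = within 2 SD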.
PARP1 L713F-nLuc biosensor (HCT116), sequence (P09874 whole entry L713F, looked up): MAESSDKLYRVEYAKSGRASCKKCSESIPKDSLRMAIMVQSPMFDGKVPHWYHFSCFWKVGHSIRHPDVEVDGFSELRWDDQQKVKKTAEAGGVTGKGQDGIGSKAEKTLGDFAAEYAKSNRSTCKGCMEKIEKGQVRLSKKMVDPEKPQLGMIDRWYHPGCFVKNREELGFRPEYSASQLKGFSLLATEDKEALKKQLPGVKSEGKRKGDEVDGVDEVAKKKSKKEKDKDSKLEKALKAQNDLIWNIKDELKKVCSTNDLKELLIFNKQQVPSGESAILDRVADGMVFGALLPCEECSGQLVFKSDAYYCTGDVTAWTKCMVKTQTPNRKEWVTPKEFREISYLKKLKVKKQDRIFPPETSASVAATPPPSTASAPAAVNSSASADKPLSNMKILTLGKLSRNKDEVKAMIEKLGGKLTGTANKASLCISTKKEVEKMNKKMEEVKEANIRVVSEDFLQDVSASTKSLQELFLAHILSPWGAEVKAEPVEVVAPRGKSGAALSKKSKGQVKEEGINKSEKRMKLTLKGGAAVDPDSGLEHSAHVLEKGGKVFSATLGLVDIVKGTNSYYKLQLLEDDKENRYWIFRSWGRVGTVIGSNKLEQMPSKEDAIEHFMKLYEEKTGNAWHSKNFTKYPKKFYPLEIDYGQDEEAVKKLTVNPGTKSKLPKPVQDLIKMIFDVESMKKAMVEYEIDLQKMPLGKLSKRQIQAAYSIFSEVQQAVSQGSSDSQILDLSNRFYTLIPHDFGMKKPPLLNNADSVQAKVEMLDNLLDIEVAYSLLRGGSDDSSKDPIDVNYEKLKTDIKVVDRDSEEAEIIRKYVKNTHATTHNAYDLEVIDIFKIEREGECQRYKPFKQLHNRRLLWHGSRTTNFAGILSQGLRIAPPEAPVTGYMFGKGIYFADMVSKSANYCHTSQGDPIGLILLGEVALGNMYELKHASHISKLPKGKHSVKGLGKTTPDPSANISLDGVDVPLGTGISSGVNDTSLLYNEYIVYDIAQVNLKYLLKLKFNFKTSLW
Take `O=c1ccc2ccc(O)c(O)c2o1` [Daphnetin]: the “PARP1 L713F-nLuc/akaLuc ratio” value was 1.38 (inactive).
For `O=C(NCC1(c2nc(-c3ccccc3)cs2)CCOCC1)c1cccc(-c2noc(C(F)(F)F)n2)c1` the value was 0.465 (inactive); for `COc1ccccc1C(=O)Nc1cc2c(cc1N1CCCC1)n(C)c(=O)n2C`, 0.797 (inactive); for `C[C@@H]1CC[C@@]2(OC1)O[C@H]1C[C@H]3[C@@H]4CC=C5C[C@@H](O[C@@H]6O[C@H](CO)[C@@H](O[C@@H]7O[C@@H](C)[C@H](O[C@@H]8O[C@@H](C)[C@H](O)[C@@H](O)[C@H]8O)[C@@H](O)[C@H]7O)[C@H](O)[C@H]6O[C@@H]6O[C@@H](C)[C@H](O)[C@@H](O)[C@H]6O)CC[C@]5(C)[C@H]4CC[C@]3(C)[C@@]1(O)[C@@H]2C` [Paris saponin VII], 1.01 (inactive).
Turning to `Oc1cc(O)c2c(c1)OC1(c3ccc(O)c(O)c3)Oc3cc(O)c4c(c3C2C1O)OC(c1ccc(O)c(O)c1)C(O)C4` (stereo not given) [Procyanidin A1], the “PARP1 L713F-nLuc/akaLuc ratio” value is 1.43 (inactive).
